# Data as given in article PMC7862700, “An all-to-all approach to the identification of sequence-specific readers for epigenetic DNA modifications on cytosine”.
# Columns and labels:
# Assay in all cases: DAPPL (digital affinity profiling via proximity ligation, sequencing); 10 mM Tris-HCl pH 7.5, 50 mM NaCl, 1 mM DTT, 4% glycerol, room temperature, 30 min; GST-TFs on glutathione beads, 16-mer random dsDNA library, 0.1% formaldehyde crosslink after washing; high values mean tight binding
# FEV = target: T1, FEV (Homo sapiens, UniProt Q99581 1-238); details: protein: recombinant; tags: N-terminal GST; dsDNA, one strand shown
# T1 sequence: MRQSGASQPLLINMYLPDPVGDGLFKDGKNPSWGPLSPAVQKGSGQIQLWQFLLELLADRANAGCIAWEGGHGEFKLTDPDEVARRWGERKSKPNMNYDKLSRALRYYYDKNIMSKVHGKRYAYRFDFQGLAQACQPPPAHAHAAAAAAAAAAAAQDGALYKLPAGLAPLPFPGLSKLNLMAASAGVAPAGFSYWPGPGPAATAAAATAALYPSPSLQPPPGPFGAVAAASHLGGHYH
# Outline: (§1)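 A tag-only sample was pooled with DNA-barcoded human transcription factors that had been expressed in yeast as GST fusions and captured on glutathione beads. The pools were incubated for 30 min at room temperature with 200 nmole of a random double-stranded 16-mer DNA library in Tris/NaCl/DTT/glycerol buffer, then washed, crosslinked with 0.1% formaldehyde, proximity-ligated (BsaI/T4 ligase, 1 h, 37 °C), PCR-amplified and sequenced on an Illumina NextSeq500. Binding signal is each hexamer's read frequency for a factor divided by its frequency for the tag-only sample.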
# ETV5 = ETV5 (Homo sapiens, UniProt P41161 1-510); details: protein: recombinant; tags: N-terminal GST; dsDNA, one strand shown
# ETV5, sequence (P41161 whole entry): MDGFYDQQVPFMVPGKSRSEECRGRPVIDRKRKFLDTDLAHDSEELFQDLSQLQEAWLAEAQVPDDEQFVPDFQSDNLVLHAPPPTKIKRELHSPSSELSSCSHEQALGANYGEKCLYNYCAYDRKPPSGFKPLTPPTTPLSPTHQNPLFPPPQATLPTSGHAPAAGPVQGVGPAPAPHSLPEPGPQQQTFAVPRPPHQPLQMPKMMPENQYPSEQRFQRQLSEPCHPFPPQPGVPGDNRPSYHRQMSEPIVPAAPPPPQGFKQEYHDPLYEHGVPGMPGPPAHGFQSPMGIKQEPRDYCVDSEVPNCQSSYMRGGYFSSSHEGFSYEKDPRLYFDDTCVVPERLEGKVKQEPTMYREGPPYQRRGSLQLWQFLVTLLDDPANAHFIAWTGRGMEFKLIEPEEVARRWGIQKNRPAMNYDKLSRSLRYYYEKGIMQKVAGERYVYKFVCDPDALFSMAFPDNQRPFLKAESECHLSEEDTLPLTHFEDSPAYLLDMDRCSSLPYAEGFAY
# Outline: as §1
# HSF1 = HSF1 (Homo sapiens, UniProt Q00613 1-529); details: protein: recombinant; tags: N-terminal GST; chain copies: 3; dsDNA, one strand shown
# HSF1, sequence (Q00613 whole entry): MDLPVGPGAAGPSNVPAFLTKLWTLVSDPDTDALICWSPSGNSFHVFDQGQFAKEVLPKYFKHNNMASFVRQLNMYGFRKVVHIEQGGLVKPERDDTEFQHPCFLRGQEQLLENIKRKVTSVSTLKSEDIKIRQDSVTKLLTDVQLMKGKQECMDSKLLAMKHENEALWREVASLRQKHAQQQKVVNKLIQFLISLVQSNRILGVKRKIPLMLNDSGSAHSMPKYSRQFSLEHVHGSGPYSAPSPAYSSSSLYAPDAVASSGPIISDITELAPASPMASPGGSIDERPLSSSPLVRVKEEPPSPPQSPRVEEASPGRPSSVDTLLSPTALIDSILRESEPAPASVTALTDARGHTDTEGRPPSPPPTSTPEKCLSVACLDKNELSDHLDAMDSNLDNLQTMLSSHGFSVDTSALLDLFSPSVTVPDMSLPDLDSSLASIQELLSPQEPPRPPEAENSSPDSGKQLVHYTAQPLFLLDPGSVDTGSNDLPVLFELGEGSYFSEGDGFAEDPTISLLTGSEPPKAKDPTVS
# Outline: as §1
# SPIC = target: T2, SPIC (Homo sapiens, UniProt Q8N5J4 1-248); details: protein: recombinant; tags: N-terminal GST; dsDNA, one strand shown
# T2 sequence: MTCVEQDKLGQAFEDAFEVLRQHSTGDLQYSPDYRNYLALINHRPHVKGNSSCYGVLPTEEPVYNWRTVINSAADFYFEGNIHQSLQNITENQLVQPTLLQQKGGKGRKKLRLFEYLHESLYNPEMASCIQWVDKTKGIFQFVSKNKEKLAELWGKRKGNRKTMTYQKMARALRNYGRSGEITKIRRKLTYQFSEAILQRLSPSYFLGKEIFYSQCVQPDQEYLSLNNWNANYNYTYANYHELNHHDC
# Outline: as §1
# ELF4 = ELF4 (Homo sapiens, UniProt Q99607 1-663); details: protein: recombinant; tags: N-terminal GST; dsDNA, one strand shown
# ELF4, sequence (Q99607 whole entry): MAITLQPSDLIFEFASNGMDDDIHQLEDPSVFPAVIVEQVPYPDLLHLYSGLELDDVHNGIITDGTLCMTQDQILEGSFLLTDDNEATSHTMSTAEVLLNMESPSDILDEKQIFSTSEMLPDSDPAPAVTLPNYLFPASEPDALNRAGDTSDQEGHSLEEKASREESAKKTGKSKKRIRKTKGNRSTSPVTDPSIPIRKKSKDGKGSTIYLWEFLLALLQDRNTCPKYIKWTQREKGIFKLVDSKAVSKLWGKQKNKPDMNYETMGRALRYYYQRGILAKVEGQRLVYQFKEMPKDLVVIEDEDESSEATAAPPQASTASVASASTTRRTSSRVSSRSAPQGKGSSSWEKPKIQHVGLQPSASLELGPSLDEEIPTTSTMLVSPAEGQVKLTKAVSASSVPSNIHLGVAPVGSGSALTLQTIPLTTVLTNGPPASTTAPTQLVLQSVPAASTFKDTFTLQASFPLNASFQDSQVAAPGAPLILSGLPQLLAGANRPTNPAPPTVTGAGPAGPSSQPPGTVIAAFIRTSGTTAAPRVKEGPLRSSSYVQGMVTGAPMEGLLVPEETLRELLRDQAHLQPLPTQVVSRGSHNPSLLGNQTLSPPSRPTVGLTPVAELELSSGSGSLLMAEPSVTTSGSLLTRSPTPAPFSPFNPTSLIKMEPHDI
# Outline: as §1
# ELK4 = target: T3, ELK4 (Homo sapiens, UniProt P28324-2 1-405); details: protein: recombinant; tags: N-terminal GST; dsDNA, one strand shown
# T3 sequence: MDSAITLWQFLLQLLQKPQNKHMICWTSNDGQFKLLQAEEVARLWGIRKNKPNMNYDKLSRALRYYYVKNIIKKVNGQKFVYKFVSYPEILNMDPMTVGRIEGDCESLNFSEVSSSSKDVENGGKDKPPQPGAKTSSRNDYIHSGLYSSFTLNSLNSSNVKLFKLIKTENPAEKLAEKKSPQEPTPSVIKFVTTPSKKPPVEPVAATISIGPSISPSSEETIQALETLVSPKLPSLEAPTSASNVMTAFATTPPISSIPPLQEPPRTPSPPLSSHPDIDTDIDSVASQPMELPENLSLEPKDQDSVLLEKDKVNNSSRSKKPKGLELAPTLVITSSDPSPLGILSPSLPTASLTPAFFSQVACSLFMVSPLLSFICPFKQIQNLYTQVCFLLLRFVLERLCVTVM
# Outline: as §1
# ETV2 = target: T4, ETV2 (Homo sapiens, UniProt O00321 1-342); details: protein: recombinant; tags: N-terminal GST; dsDNA, one strand shown
# T4 sequence: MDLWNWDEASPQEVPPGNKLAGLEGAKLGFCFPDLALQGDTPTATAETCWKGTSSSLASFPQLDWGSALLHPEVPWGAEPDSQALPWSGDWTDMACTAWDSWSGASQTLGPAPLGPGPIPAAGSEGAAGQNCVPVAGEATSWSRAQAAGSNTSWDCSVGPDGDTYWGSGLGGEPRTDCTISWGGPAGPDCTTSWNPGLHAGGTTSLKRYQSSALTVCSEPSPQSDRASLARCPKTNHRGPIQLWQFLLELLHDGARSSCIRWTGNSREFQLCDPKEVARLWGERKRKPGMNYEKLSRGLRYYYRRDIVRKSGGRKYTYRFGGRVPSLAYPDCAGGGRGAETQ
# Outline: as §1
# ELF3 = target: T5, ELF3 (Homo sapiens, UniProt P78545 1-371); details: protein: recombinant; tags: N-terminal GST; dsDNA, one strand shown
# T5 sequence: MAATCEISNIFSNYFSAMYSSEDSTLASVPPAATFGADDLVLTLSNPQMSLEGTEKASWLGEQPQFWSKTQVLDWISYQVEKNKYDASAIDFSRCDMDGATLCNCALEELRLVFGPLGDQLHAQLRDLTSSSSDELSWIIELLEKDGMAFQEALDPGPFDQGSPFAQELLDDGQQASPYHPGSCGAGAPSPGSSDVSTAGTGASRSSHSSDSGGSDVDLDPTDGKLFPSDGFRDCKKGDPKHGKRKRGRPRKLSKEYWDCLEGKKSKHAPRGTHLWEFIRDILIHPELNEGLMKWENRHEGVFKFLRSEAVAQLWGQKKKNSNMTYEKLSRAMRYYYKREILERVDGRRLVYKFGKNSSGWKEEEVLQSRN
# Outline: as §1
# CRX = CRX (Homo sapiens, UniProt O43186 1-299); details: protein: recombinant; tags: N-terminal GST; dsDNA, one strand shown
# CRX, sequence (O43186 whole entry): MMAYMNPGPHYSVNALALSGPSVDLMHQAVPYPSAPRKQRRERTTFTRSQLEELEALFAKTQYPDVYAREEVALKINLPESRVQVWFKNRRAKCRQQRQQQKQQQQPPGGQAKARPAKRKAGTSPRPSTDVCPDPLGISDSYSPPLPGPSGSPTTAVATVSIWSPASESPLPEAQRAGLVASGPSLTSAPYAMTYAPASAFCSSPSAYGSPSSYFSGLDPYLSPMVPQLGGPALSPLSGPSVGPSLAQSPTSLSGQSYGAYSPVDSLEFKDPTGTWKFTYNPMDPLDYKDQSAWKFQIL
# Outline: as §1
# ETV1 = ETV1 (Homo sapiens, UniProt P50549 1-477); details: protein: recombinant; tags: N-terminal GST; dsDNA, one strand shown
# ETV1, sequence (P50549 whole entry): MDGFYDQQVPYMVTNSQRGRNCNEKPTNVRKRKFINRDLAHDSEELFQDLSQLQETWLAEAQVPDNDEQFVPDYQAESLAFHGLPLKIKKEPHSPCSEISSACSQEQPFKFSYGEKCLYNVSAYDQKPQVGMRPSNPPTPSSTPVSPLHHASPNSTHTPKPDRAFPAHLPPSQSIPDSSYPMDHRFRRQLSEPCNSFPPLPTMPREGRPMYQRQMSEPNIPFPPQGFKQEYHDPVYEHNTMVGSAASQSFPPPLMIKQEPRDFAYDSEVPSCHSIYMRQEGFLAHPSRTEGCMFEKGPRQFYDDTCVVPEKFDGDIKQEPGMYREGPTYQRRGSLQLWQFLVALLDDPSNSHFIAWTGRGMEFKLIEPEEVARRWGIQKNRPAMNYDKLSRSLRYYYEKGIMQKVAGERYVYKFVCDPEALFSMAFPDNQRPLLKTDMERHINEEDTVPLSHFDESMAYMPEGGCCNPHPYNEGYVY
# Outline: as §1
sequence,measurement,setting,value
TAATTT,binding signal,FEV,"1.35 fold enrichment (6-mer frequency, TF over GST control)"
same,binding signal,ETV5,"1.46 fold enrichment (6-mer frequency, TF over GST control)"
same,binding signal,HSF1,"1.64 fold enrichment (6-mer frequency, TF over GST control)"
same,binding signal,SPIC,"1.41 fold enrichment (6-mer frequency, TF over GST control)"
same,binding signal,ELF4,"1.36 fold enrichment (6-mer frequency, TF over GST control)"
same,binding signal,ELK4,"1.38 fold enrichment (6-mer frequency, TF over GST control)"
same,binding signal,ETV2,"1.58 fold enrichment (6-mer frequency, TF over GST control)"
same,binding signal,ELF3,"1.49 fold enrichment (6-mer frequency, TF over GST control)"
same,binding signal,CRX,"2.03 fold enrichment (6-mer frequency, TF over GST control)"
same,binding signal,ETV1,"1.35 fold enrichment (6-mer frequency, TF over GST control)"
